Test results published in ChEMBL document CHEMBL3988442, “University of Dundee, Small-Polar-MMV Screening Library” (2021).
Screen size: about 48,000 compounds; about 13,000 (27%) showed an effect of 50% or more. The list shows a part of the results.

What follows are compounds tested on Wolbachia pipientis (assay: Anti-Wolbachia Cell-Based Screen). Conditions: 5 µM.
Format: functional
Parameters: scale not given: in the data most compounds retested in dose-response had high values
`Cc1nn(CC(=O)N2CCN(c3ncccn3)CC2)c(C)c1Cl` was tested, and the “Percent Effect” value was 17.26%.
For `COCc1nc(Cn2ncn3cccc3c2=O)no1`, the “Percent Effect” value was 10.93%.
For `CCC(=O)N1CCC(Cc2cc(Nc3ncccn3)ncn2)CC1`, the “Percent Effect” value was 93.47%.
In the case of `CC1(c2ccccc2)CCCN(Cc2cncn2C2CC2)C1` (stereo not given), the “Percent Effect” value is reported as -17.5%.
For `Cc1nnc(C2Cc3ccccc3CN2Cc2nc(C3CC3)no2)o1` (stereo not given), the “Percent Effect” value was -2.569%.
With `O=C1N(c2cccc(F)c2)Cc2nc(=O)[nH]n21` the “Percent Effect” value was -10.2%.
In the case of `COCCCN1CC2(CCC1=O)CCN(Cc1cc(C(C)C)no1)CC2`, the “Percent Effect” value is reported as -3.554%.
With `Cc1cc(NC(=O)CCN2CCCC2Cn2cncn2)no1` (stereo not given) the “Percent Effect” value was 7.653%.
In the case of `O=C(c1ccnnc1)N1CCO[C@H]2[C@@H](OCc3cccnc3)CC[C@@H]21`, the “Percent Effect” value is reported as -4.529%.
`CCCNC(=O)NC(=O)CN(CC(C)O)c1ccccc1` (stereo not given) was tested, and the “Percent Effect” value was 5.048%.
In the case of `CSCCC(C)NC(=O)CCN1C(=O)CCc2cc(F)ccc21` (stereo not given), the “Percent Effect” value is reported as 2.729%.
`O=C(NCC(F)F)N1CCC(n2ccc(C(F)(F)F)n2)CC1` was tested, and the “Percent Effect” value was 4.357%.
For `O=C(CCCOc1cccc(F)c1)N1CCCC(n2cccn2)C1` (stereo not given), the “Percent Effect” value was 116.5%.
`O=C(CN1CCCCCC1=O)NCC1CCN(c2ccccc2)C1` (stereo not given) was tested, and the “Percent Effect” value was -4.287%.
For `O=C(NCCc1ccn(-c2ccccc2)n1)N1CCCC(CO)C1` (stereo not given), the “Percent Effect” value was 104.8%.
For `CN(C)c1nccc(N(C)C2CCOCC2)n1`, the “Percent Effect” value was 2.354%.
For `O=C1NC(c2ccccc2)=N[C@@]12CC[C@@H]1CN(Cc3nccs3)C[C@@H]12`, the “Percent Effect” value was -1.68%.
`N#Cc1ccc(OCC(O)CN2CCC(Cn3cccn3)CC2)cc1` (stereo not given) was tested, and the “Percent Effect” value was 137.4%.
For `COc1ccc(-c2cccc(CC3(C(=O)O)CCOCC3)c2)cc1`, the “Percent Effect” value was 106.8%.
For `Cc1cnn(C2CCCN(C(=O)Cc3c(C)nn(C)c3C)C2)c1` (stereo not given), the “Percent Effect” value was 112.6%.
With `O=S(=O)(Nc1nccs1)c1cc(Cl)cc2c1OCC2` the “Percent Effect” value was -24.06%.
`Cc1ccc(C(=O)N(CC(=O)O)CC(C)C)cc1F` was tested, and the “Percent Effect” value was 102.6%.
`CN(Cc1ccon1)C(=O)C1CC(=O)N(Cc2cccnc2)C1` (stereo not given) was tested, and the “Percent Effect” value was 3.448%.
With `CCOc1cccc(CNc2cncc(-n3cccn3)n2)c1` the “Percent Effect” value was 10.28%.
For `OC1(CN2CCCCC2)CCN(c2cc(C(F)(F)F)ccn2)C1` (stereo not given), the “Percent Effect” value was 106.3%.
In the case of `COCC(=O)N1CCC2(CC1)CC(OC)CO2` (stereo not given), the “Percent Effect” value is reported as -10.72%.
In the case of `Cc1noc(CNC(=O)NCCc2ccc(Cl)cc2)n1`, the “Percent Effect” value is reported as -5.738%.
`CC(NC(=O)C1CCN(S(N)(=O)=O)CC1)c1cccc(OC(F)F)c1` (stereo not given) was tested, and the “Percent Effect” value was 6.374%.
`CC(C)c1noc(CN2CCCC2c2noc(C(C)C)n2)n1` (stereo not given) was tested, and the “Percent Effect” value was 108.9%.
`COCCN1CC(c2nc(CC3CCN(C)CC3)no2)CCC1=O` (stereo not given) was tested, and the “Percent Effect” value was -7.698%.
